In the supplement of paper PMC6897291:
Where a name gives a salt, the structure may show the parent alone.

system: RIVA; test: growth inhibition by drug plus 177Lu-lilotomab satetraxetan (1 - RLU/untreated control) (fraction); higher = stronger inhibition; conditions: 100 nM; time (day): 4; 177Lu-lilotomab satetraxetan 0.5 ug/ml
Summary of the method: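 A radiolabelled anti-CD37 antibody conjugate (~600 MBq/mg) was applied for 18 h at 0.5 µg/ml to RIVA and 1 µg/ml to U-2932 cells, with untreated cells run alongside. All cells were washed and seeded at 3,000 cells/well onto library-printed plates at 10/100 nM (RIVA) or 10/1,000 nM (U-2932). Growth inhibition was based on RealTime-Glo luminescence compared with untreated no-drug wells. Daily reads began on day 3 after 1 h at 37°C, with each value being 1 − RLU/mean of the 48 such wells on that plate.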

SMILES	growth inhibition by drug plus 177Lu-lilotomab satetraxetan
Nc1nc2[nH]cc(CCc3ccc(C(=O)N[C@@H](CCC(=O)O)C(=O)O)cc3)c2c(=O)[nH]1 [Pemetrexed]	0.44
COc1cc2nccc(Oc3ccc(NC(=O)Nc4cc(C)on4)c(Cl)c3)c2cc1OC [Tivozanib (AV-951)]	0.535
CCC(=O)N1CCN(c2ccc(-n3c(=O)ccc4cnc5ccc(-c6cnc7ccccc7c6)cc5c43)cc2C(F)(F)F)CC1 [Torin 1]	0.604
COc1cccc2c1C(=O)c1c(O)c3c(c(O)c1C2=O)C[C@@](O)(C(=O)CO)C[C@@H]3O[C@H]1C[C@H](N)[C@@H](O)[C@H](C)O1 [Epirubicin Hydrochloride]	0.93
Clc1ccc(Nc2nnc(Cc3ccncc3)c3ccccc23)cc1 [Vatalanib dihydrochloride (PTK787)]	0.442
COc1cc2nccc(Oc3ccc(NC(=O)C4(C(=O)Nc5ccc(F)cc5)CC4)cc3)c2cc1OC [XL-184 free base (Cabozantinib)]	0.52
C[C@@H](O[C@H]1OCCN(Cc2n[nH]c(=O)[nH]2)[C@H]1c1ccc(F)cc1)c1cc(C(F)(F)F)cc(C(F)(F)F)c1 [Aprepitant (MK-0869)]	0.43
COc1cc2c(cc1O)CC[C@@H]1[C@@H]2CC[C@]2(C)[C@@H](O)CC[C@@H]12 [2-Methoxyestradiol]	0.401
CNCc1ccc(-c2[nH]c3cc(F)cc4c3c2CCNC4=O)cc1	0.54
CC[C@@]1(O)C(=O)OCc2c1cc1n(c2=O)Cc2cc3c(CN(C)C)c(O)ccc3nc2-1 [Topotecan HCl]	0.883
Nc1cc(C(F)(F)F)c(-c2cc(N3CCOCC3)nc(N3CCOCC3)n2)cn1	0.394
CC(C)(C)c1ccc(S(=O)(=O)/C=C/C#N)cc1	0.513
C[C@]1(c2nc3c(C(N)=O)cccc3[nH]2)CCCN1 [ABT-888 (Veliparib)]	0.418
Cc1ccc(NC(=O)c2ccc(CN3CC[C@H](N(C)C)C3)c(C(F)(F)F)c2)cc1Nc1nccc(-c2cncnc2)n1 [Bafetinib (INNO-406)]	0.503
C[C@]12CC[C@@H]3c4ccc(O)cc4CC[C@H]3[C@@H]1CCC2=O [Estrone]	0.43
O=C(c1ccc(OCCN2CCCCC2)cc1)c1c(-c2ccc(O)cc2)sc2cc(O)ccc12 [Evista (Raloxifene Hydrochloride)]	0.482
CCN(CC)CCNC(=O)c1c(C)[nH]c(/C=C2\C(=O)Nc3ccc(F)cc32)c1C [Sunitinib Malate (Sutent)]	0.374
CCOc1ccc(Nc2nc(-c3c(C)nc4ccccn34)cs2)cc1	0.965
C=CC(=O)N1CCC[C@@H](n2nc(-c3ccc(Oc4ccccc4)cc3)c3c(N)ncnc32)C1	0.9

SMILES	growth inhibition by drug plus 177Lu-lilotomab satetraxetan
CS(=O)(=O)c1cccc(CNc2nc(Nc3ccc4c(c3)CCC(=O)N4)ncc2C(F)(F)F)c1	0.328
CC(NC(=O)c1ccccc1/N=C/c1c(O)ccc2ccccc12)c1ccccc1 (stereo not drawn) [Sirtinol]	0.523
CN(Cc1cnc2nc(N)nc(N)c2n1)c1ccc(C(=O)N[C@@H](CCC(=O)O)C(=O)O)cc1 [Abitrexate (Methotrexate)]	0.49
OCCn1cc(-c2cnc3nnn(Cc4ccc5ncccc5c4)c3n2)cn1	0.474
COc1cc(Nc2ncc(F)c(Nc3ccc4c(n3)NC(=O)C(C)(C)O4)n2)cc(OC)c1OC [R406(free base)]	0.564
COc1cccc2c1C(=O)c1c(O)c3c(c(O)c1C2=O)C[C@@](O)(C(=O)CO)C[C@@H]3O[C@H]1C[C@H](N)[C@H](O)[C@H](C)O1 [Doxorubicin (Adriamycin)]	0.928
CN(NC(=O)CC(=O)NN(C)C(=S)c1ccccc1)C(=S)c1ccccc1 [Elesclomol]	0.988
CN(C)CCOc1ccc(/C(=C(/CCCl)c2ccccc2)c2ccccc2)cc1 [Toremifene Citrate (Fareston, Acapodene)]	0.711
CN1CCN(CCOc2cc(OC3CCOCC3)c3c(Nc4c(Cl)ccc5c4OCO5)ncnc3c2)CC1 [Saracatinib (AZD0530)]	0.536
CC(C)C[C@H](NC(=O)[C@H](Cc1ccccc1)NC(=O)c1cnccn1)B(O)O [Bortezomib (Velcade)]	0.989
Cn1cncc1[C@@](N)(c1ccc(Cl)cc1)c1ccc2c(c1)c(-c1cccc(Cl)c1)cc(=O)n2C [Tipifarnib (Zarnestra)]	0.521
COC(=O)c1ccc2c(C(=Nc3ccc(N(C)C(=O)CN4CCN(C)CC4)cc3)c3ccccc3)c(O)[nH]c2c1 [BIBF1120 (Vargatef)]	0.362
CC[C@@H]1/C=C(\C)C[C@H](C)C[C@H](OC)[C@H]2O[C@@](O)(C(=O)C(=O)N3CCCC[C@H]3C(=O)O[C@H](/C(C)=C/[C@@H]3CC[C@H](Cl)[C@H](OC)C3)[C@H](C)[C@@H](O)CC1=O)[C@H](C)C[C@@H]2OC [Pimecrolimus]	0.675
CN(C)CCOc1ccc(-c2nc(-c3ccncc3)c(-c3ccc4c(c3)CC/C4=N\O)[nH]2)cc1	0.315
COc1ccc(CCN2CCN(CCCc3ccccc3)CC2)cc1OC	0.137
CNC(=O)c1cc(Oc2ccc(NC(=O)Nc3cc(C(C)(C)C)nn3-c3ccc4ncccc4c3)c(F)c2)ccn1 [DCC-2036 (Rebastinib)]	0.607
CCC(C)(C)C(=O)O[C@H]1C[C@@H](C)C=C2C=C[C@H](C)[C@H](CC[C@@H]3C[C@@H](O)CC(=O)O3)[C@H]21 [Simvastatin (Zocor)]	0.494
CCc1ccc(CCOc2ccc(CC3SC(=O)NC3=O)cc2)nc1 (stereo not drawn) [Pioglitazone (Actos)]	0.476
O=C(O)C(Cc1c[nH]c2ccccc12)N1C(=O)c2ccccc2C1=O (stereo not drawn)	0.394
